# According to PubChem BioAssay:
# Activity calls are given as the source filed them.
# Tests used:
# [1] = small molecules captured by biotinylated probe aFSTL3 – biochemical, small-molecule microarray, fluorescence 635/667, stem cell growth factor project, primary screen (AID 1064); conditions: higher = more signal;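 further: measures binding of the biotinylated anti-FSTL3 antibody to printed compounds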
# [2] = binders from COS7 lysate, DM2A8 probe, primary screen, torsin A project, cell lysate, small-molecule microarray, fluorescence 635/667 (AID 1065); conditions: higher = more signal, COS7 lysate expressing mutant human TOR1A
# [3] = small molecules captured by biotinylated probe aFGF2 – biochemical, small-molecule microarray, fluorescence 635/667, stem cell growth factor project, primary screen (AID 1067); conditions: higher = more signal;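 further: measures binding of biotinylated aFGF2 protein to printed compounds on slides; z-score merges feature fluorescence and signal-to-noise across triplicate slides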
# [4] = small molecules captured by biotinylated probe aFGF10 – biochemical, small-molecule microarray, fluorescence 635/667, stem cell growth factor project, primary screen (AID 1071); conditions: higher = more signal;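 further: score merges 667 nm spot intensity and signal to noise from triplicate slides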
# [5] = target: Neurogenic locus notch homolog protein 2 (Homo sapiens) (UniProt Q04721); assay: small molecules binding Notch2 protein – biochemical, small-molecule microarray, 635 nm fluorescence, stem cell growth factors, primary screen (AID 1073); conditions: higher = more signal
# Sequence of Neurogenic locus notch homolog protein 2 (Homo sapiens) (Q04721 whole entry, looked up, canonical isoform): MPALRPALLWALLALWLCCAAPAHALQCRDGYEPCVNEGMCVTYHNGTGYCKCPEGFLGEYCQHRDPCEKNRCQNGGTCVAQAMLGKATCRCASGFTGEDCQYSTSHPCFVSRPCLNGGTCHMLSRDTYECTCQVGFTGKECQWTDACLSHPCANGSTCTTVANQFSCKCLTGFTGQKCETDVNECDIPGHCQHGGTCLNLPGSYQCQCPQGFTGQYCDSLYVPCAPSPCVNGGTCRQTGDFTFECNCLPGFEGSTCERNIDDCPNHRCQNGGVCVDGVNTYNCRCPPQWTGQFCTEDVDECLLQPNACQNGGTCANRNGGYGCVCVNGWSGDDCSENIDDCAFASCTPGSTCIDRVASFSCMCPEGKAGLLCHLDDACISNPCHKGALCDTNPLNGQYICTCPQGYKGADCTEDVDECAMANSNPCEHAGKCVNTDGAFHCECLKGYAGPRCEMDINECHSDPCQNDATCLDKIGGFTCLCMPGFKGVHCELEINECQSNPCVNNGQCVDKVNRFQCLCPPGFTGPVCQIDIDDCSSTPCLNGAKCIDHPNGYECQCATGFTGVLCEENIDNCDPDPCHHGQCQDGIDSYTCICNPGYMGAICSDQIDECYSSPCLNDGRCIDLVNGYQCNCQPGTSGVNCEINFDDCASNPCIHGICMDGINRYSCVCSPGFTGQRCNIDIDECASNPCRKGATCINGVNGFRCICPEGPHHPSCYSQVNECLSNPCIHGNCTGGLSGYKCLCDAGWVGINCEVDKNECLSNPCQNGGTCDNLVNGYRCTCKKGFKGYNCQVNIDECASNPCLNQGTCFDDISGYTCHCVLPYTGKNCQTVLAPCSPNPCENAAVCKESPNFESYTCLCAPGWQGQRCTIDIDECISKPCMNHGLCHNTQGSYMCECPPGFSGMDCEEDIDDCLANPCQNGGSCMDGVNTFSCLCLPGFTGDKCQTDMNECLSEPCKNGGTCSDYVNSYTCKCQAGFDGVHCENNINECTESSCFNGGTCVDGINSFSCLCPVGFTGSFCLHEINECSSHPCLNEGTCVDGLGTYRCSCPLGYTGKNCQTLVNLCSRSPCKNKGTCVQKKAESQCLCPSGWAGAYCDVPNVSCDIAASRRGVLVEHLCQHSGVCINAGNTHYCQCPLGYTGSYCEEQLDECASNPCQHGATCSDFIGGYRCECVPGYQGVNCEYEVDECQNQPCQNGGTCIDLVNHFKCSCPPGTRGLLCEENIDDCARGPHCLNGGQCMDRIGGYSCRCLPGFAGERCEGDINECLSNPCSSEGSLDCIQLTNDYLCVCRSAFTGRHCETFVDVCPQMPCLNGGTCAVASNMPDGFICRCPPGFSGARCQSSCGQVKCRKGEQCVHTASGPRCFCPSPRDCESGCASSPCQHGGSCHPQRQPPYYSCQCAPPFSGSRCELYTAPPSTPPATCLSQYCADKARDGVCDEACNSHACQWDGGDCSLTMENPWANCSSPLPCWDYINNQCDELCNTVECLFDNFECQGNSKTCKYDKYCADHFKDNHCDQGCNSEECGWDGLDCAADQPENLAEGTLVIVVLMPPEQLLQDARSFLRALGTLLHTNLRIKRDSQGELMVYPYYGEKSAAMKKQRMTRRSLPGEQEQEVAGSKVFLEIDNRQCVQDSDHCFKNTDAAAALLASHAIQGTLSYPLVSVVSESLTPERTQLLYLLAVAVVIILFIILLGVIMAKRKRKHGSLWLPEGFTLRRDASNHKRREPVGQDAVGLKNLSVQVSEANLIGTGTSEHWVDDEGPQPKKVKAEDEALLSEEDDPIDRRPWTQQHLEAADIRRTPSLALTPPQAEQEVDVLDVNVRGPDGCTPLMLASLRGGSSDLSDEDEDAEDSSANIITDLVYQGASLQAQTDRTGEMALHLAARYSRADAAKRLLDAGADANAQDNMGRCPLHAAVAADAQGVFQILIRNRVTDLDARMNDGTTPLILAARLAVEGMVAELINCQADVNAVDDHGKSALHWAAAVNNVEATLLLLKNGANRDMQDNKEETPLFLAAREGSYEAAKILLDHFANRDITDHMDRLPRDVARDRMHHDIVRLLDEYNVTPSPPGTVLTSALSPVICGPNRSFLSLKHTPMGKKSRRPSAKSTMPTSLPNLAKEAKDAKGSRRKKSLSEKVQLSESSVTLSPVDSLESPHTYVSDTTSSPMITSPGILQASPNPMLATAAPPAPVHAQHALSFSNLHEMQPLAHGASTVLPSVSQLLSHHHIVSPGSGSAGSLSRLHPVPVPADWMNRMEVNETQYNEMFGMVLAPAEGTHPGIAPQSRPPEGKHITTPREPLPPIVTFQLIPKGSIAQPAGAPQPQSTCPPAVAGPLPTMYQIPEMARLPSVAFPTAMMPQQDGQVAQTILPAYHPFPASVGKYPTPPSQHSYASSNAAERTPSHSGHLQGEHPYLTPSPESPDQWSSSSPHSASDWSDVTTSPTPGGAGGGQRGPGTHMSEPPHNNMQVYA
# [6] = target: Pro-neuregulin-1, membrane-bound isoform (Homo sapiens) (UniProt Q02297); assay: small molecules binding neuregulin-1 protein – biochemical, small-molecule microarray, fluorescence 635/667, psychiatric disease protein project, primary screen (AID 1075); conditions: NRG1 binding, 635 nm fluorescence, higher = more signal;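 further: score combines 667 nm spot fluorescence with signal to noise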
# Sequence of Pro-neuregulin-1, membrane-bound isoform (Homo sapiens) (Q02297 whole entry, looked up, the tested form may be a part, canonical isoform): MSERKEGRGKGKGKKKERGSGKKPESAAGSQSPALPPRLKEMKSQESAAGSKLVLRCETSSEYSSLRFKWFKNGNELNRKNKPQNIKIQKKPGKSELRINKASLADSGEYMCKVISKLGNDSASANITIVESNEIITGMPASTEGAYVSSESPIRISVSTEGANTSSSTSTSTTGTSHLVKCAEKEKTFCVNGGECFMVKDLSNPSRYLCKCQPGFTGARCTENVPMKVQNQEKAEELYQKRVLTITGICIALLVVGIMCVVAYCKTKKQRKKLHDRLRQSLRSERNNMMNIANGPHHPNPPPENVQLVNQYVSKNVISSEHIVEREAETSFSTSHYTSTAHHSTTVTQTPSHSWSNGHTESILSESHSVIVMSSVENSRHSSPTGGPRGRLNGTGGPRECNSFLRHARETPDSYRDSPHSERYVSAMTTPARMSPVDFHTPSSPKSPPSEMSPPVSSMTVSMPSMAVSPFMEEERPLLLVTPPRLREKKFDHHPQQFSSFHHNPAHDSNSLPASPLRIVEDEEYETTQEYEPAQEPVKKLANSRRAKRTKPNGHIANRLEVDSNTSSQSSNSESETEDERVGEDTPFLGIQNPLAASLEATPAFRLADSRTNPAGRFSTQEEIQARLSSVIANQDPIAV
# [7] = test system: Neuregulin-1 EGF-like domain; assay: small molecules binding NRG1 EGF domain – biochemical, small-molecule microarray, 635 nm fluorescence, primary screen (AID 1081); conditions: higher = more signal;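 further: binding of the protein to compounds printed on small-molecule microarray slides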
# [8] = FRG1 expression reporter modulators in myotubes – cell-based, C2C12 myotubes, firefly/Renilla luciferase, luminescence, FRG1 inhibition for FSHD, primary screen (AID 1084); conditions: FRG1 promoter luciferase, higher = more signal, called active from +8 up or from −8 down
# [9] = small molecules captured by biotinylated probe aFST – biochemical, small-molecule microarray, fluorescence 635/667, stem cell growth factor project, primary screen (AID 1086); conditions: higher = more signal;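 further: score merges 667 nm fluorescence with signal-to-noise of each printed compound spot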
# [10] = binders of probe aHhip on microarray, primary screen, stem cell growth factor project, biochemical, small-molecule microarray, fluorescence 635/667 (AID 1087); conditions: higher = more signal;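 further: score merges spot fluorescence at 667nm with spot signal to noise ratio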
# [11] = test system: PRMT1 (protein arginine N-methyltransferase 1); assay: small molecules binding arginine methyltransferase PRMT1 – biochemical, small-molecule microarray, 635 nm fluorescence, primary screen (AID 1088); conditions: higher = more signal;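 further: binding of Prmt1 protein to compounds spotted on small-molecule microarray slides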
# [12] = growth effects on S. cerevisiae YJM789 – YJM789 clinical isolate, OD600, 24 h, basal, primary screen (AID 1089); conditions: higher = more signal, called active from +8 up or from −8 down;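 further: growth of clinical yeast isolate S. cerevisiae YJM 789 seeded 1000 cells per well; test concentration not given here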
# [13] = S. pombe growth modifiers, basal conditions – strain 972, OD600, 24 h, no modulator, primary screen (AID 1090);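 further: basal condition with compound alone and no growth modifier present; test concentration not given here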; conditions: S. pombe 972 growth, higher = more signal, called active from +8 up or from −8 down
# [14] = budding yeast growth modifiers under rapamycin – strain BY4716, OD600, 96 h, primary screen (AID 1091); further: test concentration not given here; conditions: S. cerevisiae BY4716 + rapamycin, higher = more signal, called active from +8 up or from −8 down
# [15] = target: Torsin-1A-interacting protein 2 (Homo sapiens) (UniProt Q8NFQ8); assay: small molecules binding lysate-expressed LULL1 – cell lysate, human LULL1 lysate, 635/667 nm fluorescence, primary screen (AID 1092); conditions: small-molecule microarray, hLULL1 lysate binding, 635 nm fluorescence; higher = more signal;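 further: probe is lysate of COS7 cells overexpressing human LULL1; score merges per-feature 667 nm fluorescence with signal-to-noise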
# Sequence of Torsin-1A-interacting protein 2 (Homo sapiens) (Q8NFQ8 whole entry, looked up): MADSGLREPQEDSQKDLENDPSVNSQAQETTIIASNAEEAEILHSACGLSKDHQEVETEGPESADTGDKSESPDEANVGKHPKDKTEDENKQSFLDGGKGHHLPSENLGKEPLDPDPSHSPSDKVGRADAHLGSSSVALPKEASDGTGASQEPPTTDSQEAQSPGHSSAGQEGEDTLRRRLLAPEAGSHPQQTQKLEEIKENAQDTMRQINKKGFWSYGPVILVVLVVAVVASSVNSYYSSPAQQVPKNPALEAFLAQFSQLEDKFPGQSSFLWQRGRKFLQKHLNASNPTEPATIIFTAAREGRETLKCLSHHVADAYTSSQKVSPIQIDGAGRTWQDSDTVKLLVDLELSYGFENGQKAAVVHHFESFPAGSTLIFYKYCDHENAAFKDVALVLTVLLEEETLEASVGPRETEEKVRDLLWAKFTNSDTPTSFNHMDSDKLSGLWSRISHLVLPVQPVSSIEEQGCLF
# [16] = optical density change of DRC41 E. coli – strain DRC41, OD650, 24 h, E. coli filamentation project, primary screen (AID 1093);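 further: MC1000 strain lacking acrAB efflux and sulA so SOS filamentation is blocked; test concentration not given here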; conditions: E. coli DRC41 growth, higher = more signal, called active from +8 up or from −8 down
# [17] = probe aLefty2 binding to arrayed compounds – biochemical, biotinylated probe, 635/667 nm fluorescence, primary screen (AID 1094); conditions: small-molecule microarray, higher = more signal;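 further: score merges spot fluorescence near 667 nm with spot signal-to-noise ratio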
# [18] = test system: Noggin (protein binding on small-molecule microarray); assay: small molecules binding Noggin protein – biochemical, 635/667 nm fluorescence, primary screen (AID 1095); conditions: 635 nm fluorescence, higher = more signal;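 further: score merges 667 nm feature fluorescence with signal to noise over triplicate slides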
# [19] = target: Neurogenic locus notch homolog protein 3 (Homo sapiens) (UniProt Q9UM47); assay: small molecules binding NOTCH3 protein – biochemical, 635/667 nm fluorescence, primary screen (AID 1096); conditions: small-molecule microarray, 635 nm fluorescence, higher = more signal
# [20] = probe aEGFR binding to arrayed compounds – biochemical, biotinylated probe, 635/667 nm fluorescence, primary screen (AID 1097); conditions: small-molecule microarray, higher = more signal;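 further: probe is a biotinylated anti-EGFR antibody binding compounds printed on slides; score combines fluorescence near 667 nm and signal to noise of each spot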
SMILES,composite z-score [1],composite z-score [2],composite z-score [3],composite z-score [4],composite z-score [5],composite z-score [6],composite z-score [7],z-score [8],composite z-score [9],composite z-score [10],composite z-score [11],z-score [12],z-score [13],z-score [14],composite z-score [15],z-score [16],composite z-score [17],composite z-score [18],composite z-score [19],composite z-score [20]
COCCOC(=O)N1C(=O)[C@@]2(c3ccccc31)[C@H](c1ccc(OCCO)cc1)N1[C@H](c3ccccc3)[C@H](c3ccccc3)OC(=O)[C@H]1[C@@H]2C(=O)N1CCN(c2ncccn2)CC1,-0.185,0.751,0.0323,0.559,1.47,1.33,1.24,-0.132 (inactive),0.742,0.107,1.54,1.52 (inactive),1.01 (inactive),5.4 (inactive),2.5,0.374 (inactive),0.101,1.34,1.05,0.241
CC=CC(O)C1C=CC2C(=O)N(C)C(=O)C2N1NC(=O)OC(C)(C)C (stereo not given),-0.0303,0.371,-0.072,0.488,1.16,0.746,1.09,0.282 (inactive),0.449,0.108,0.534,-0.219 (inactive),0.64 (inactive),0.0896 (inactive),0.522,-1.13 (inactive),-0.286,0.251,0.775,-0.0244
COCCOC(=O)N1C(=O)[C@@]2(c3cc(C#CC4(O)CCCCCC4)ccc31)[C@H](c1ccc(OCCO)cc1)N1[C@H](c3ccccc3)[C@H](c3ccccc3)OC(=O)[C@H]1[C@@H]2C(N)=O,-0.392,0.96,0.014,1.05,0.96,1.32,1.14,0.11 (inactive),0.48,-0.0645,1.53,1.29 (inactive),0.926 (inactive),4.69 (inactive),1.67,0.257 (inactive),0.0494,1.52,1.06,-0.013
C=CCC(OC(C)=O)[C@@H]1[C@@H](N(Cc2ccc(-c3cccc(C(F)(F)F)c3)o2)C(=O)Cc2ccc(F)cc2)c2cc(OCCCO)ccc2N1C(=O)c1ccc2ccccc2n1 (stereo not given in full),-0.019,0.193,-0.106,-0.321,-0.848,-0.114,-0.533,0.01 (inactive),0.0974,0.235,-1.08,-0.203 (inactive),0.15 (inactive),-0.522 (inactive),-0.452,-1.08 (inactive),-0.0415,-0.436,-0.768,-0.157
CCOC(=O)C[C@H]1[C@H](OC(=O)c2ccc(C(=O)c3ccccc3)cc2)[C@@H](NC(=O)c2ccc3ccccc3c2)c2cc(OCCCO)ccc2N1C(=O)c1ccc2ccccc2n1,-0.432,0.761,-0.101,0.746,0.5,0.43,0.53,0.476 (inactive),0.392,-0.151,1.26,0.216 (inactive),-0.629 (inactive),0.256 (inactive),0.962,1.79 (inactive),0.0249,0.836,1.03,0.111
C[C@@H](OCc1ccccc1)C1NC(=O)[C@@]23C(=O)N[C@@H](Cc4ccccc4)C2[C@H](C)[C@@]2(C)O[C@H]2C3/C=C/C/C=C\CNC(=O)[C@H](Cc2ccccc2)NC1=O (stereo not given in full),-0.497,-0.0147,-0.199,0.709,-0.284,-0.239,0.438,3.33 (inactive),-0.128,0.103,0.448,-0.712 (inactive),-0.985 (inactive),-0.0389 (inactive),0.956,1.29 (inactive),-0.23,0.762,0.655,-0.0257
COCCOC(=O)N1C(=O)[C@@]2(c3cc(C#CCCO)ccc31)[C@H](c1ccccc1OCCO)N1[C@H](c3ccccc3)[C@H](c3ccccc3)OC(=O)[C@H]1[C@@H]2C(=O)N1CCc2cc(OC)c(OC)cc2C1,0.071,0.827,0.022,1.04,1.04,1.21,1.17,-1.4 (inactive),0.505,0.0373,1.54,1.88 (inactive),0.763 (inactive),3 (inactive),2.93,1.26 (inactive),-0.0616,1.26,1.12,0.0384
COC(=O)C(CC#Cc1ccc2c(c1)[C@]1(C(=O)N2)[C@H](c2ccc(O)cc2)N2[C@H](c3ccccc3)[C@H](c3ccccc3)OC(=O)[C@H]2[C@@H]1C(=O)N1CCc2cc(OC)c(OC)cc2C1)C(=O)OC,-0.312,0.475,-0.0692,0.59,1.07,0.296,1.27,1.63 (inactive),0.652,-0.0755,1.54,1.39 (inactive),1.12 (inactive),0.735 (inactive),1.59,-0.829 (inactive),-0.109,0.958,1.05,0.232
COC(=O)[C@@]1(Cc2ccc(F)cc2)[C@H]2c3cc(C(=O)N4CCCC4)n(CCO)c3C[C@H]2CN1C(=O)c1ccccc1,0.0451,-0.124,0.153,0.603,1.64,1.06,1.26,0.383 (inactive),0.537,0.628,-1.09,-0.215 (inactive),1 (inactive),-0.164 (inactive),2.88,0.208 (inactive),0.335,0.4,0.517,0.0753
